Experimental data published in PubChem BioAssay.
Values joined by “and” are separate entries in the source; they are usually repeats but may differ in a detail not shown here. Equal entries are not always repeated. Active and inactive are the calls of the source.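 The calls were made as follows, unless noted: active = thallium flux through the channel raised or lowered by more than 3 SD from vehicle-only wells, actives on both sides; inactive = the rest.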

Legend:
[1] = P. berghei load reduction in hepatocytes – cell-based, HepG2, luciferase luminescence, HepG2 viability, primary screen (AID 624349; in the data active = parasite load remaining mostly below about 12%, no sharp cut-off; inactive = mostly above about 10%;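 also: 100% = mean of DMSO negative control wells on the same plate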); settings: P. berghei liver stage in HepG2, luciferase luminescence, concentration not given here; parasite load remaining: stronger effect = lower value; viability: measured here: HepG2 viability without parasites
[2] = signal quenchers or enhancers, Cy5 substrate/SSB – biochemical, NIH Clinical Collection, E. coli SSB, artefact control for HCV NS3 helicase inhibitor project (AID 743268; call rule not given here); settings: Cy5-oligo bound E. coli SSB, fluorescence interference
[3] = system: Hepatitis C virus NS3 helicase; assay: blockers of NS3h binding to DNA – biochemical, fluorescence polarization, NIH Clinical Collection, primary screen (AID 743270; call rule not given here); settings: NS3 helicase binding to Cy5-dT15 DNA, stronger effect = higher value, concentration not given here
[4] = molecular target: Single-stranded DNA-binding protein (Escherichia coli (strain K12)) (UniProt P0AGE0); assay: SSB-ssDNA binding inhibitors – biochemical, fluorescence polarization, NIH Clinical Collection, counter-screen for HCV NS3 helicase inhibitor project (AID 743271; in the data active = inhibition above about 28%); settings: E. coli SSB-DNA binding, stronger effect = higher value, concentration not given here
[5] = compounds distorting NS3 helicase fluorescence signal – biochemical, NIH Clinical Collection, artefact control for HCV NS3 helicase inhibitor project (AID 743272; call rule not given here;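 also: HCV NS3 helicase with a Cy5 labelled single stranded DNA probe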); settings: fluorescence interference counterscreen, HCV NS3 helicase assay; stronger effect = lower value
[6] = molecular target: 6-phosphogluconate dehydrogenase, decarboxylating (Homo sapiens) (UniProt P52209); assay: inhibition of human phosphogluconate dehydrogenase – biochemical, recombinant enzyme, NADPH absorbance, primary screen (AID 1159550;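 active = at least 20% inhibition of 6-phosphogluconate dehydrogenase activity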); settings: recombinant 6PGD, NADPH absorbance 341 nm; at 10 µM; stronger effect = higher value
6-phosphogluconate dehydrogenase, decarboxylating (Homo sapiens), sequence (P52209 whole entry, looked up): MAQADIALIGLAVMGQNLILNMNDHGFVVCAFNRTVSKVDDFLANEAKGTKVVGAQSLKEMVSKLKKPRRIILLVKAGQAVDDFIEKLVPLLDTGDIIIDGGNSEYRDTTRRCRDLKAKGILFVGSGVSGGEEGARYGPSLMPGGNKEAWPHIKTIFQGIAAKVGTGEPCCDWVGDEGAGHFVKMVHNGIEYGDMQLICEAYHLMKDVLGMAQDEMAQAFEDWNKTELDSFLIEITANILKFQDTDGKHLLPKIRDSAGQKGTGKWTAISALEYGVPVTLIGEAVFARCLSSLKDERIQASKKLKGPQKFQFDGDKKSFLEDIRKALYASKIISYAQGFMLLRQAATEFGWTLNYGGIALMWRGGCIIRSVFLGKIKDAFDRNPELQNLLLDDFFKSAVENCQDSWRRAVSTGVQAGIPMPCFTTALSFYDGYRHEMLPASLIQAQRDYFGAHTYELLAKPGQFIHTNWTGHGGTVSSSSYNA

[7] = modulation of C. elegans fzo-1 (AID 1259413; call rule not given here;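 also: fzo-1 mutant C. elegans worms in liquid wells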); settings: C. elegans fzo-1 modulator screen, mean read-out; stronger effect = higher value
[8] = viability loss with induced miR-34 in A549 – imaging, A549 dox-inducible miR-34, nuclei and caspase counts, primary screen (AID 1347080;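 active = compounds whose cell count with miR-34 switched on is under 0.7 times the count with it off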); settings: A549 miR-34 inducible, Hoechst nuclei count, 48 h
[9] = MELAS cybrid and Rieske KO viability enhancers – cell-based, MELAS cybrids, Rieske KO mouse fibroblasts, CellTiter-Glo, primary screen (AID 1508586;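 active = mean z-score across replicates of 1.96 or higher in either the MELAS or the Rieske mutant cell line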;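 also: z relative to plate mean and SD of compound and empty wells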); settings: low glucose
[10] = molecular target: Mitogen-activated protein kinase 7 (Homo sapiens) (UniProt Q13164); assay: Gal4-ERK5 driven luciferase induction – cell-based, HTS, primary screen (AID 1508626;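 active = luciferase signal above three times the same-plate solvent-only control wells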;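 also: luciferase driven by Gal4-ERK5 fusion binding five Gal4 sites before minimal TATA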); settings: HeLa Gal4-ERK5 transactivation, 18 h, at 5 µM, stronger effect = higher value
Mitogen-activated protein kinase 7 (Homo sapiens), sequence (Q13164 whole entry, looked up, the tested form may be a part): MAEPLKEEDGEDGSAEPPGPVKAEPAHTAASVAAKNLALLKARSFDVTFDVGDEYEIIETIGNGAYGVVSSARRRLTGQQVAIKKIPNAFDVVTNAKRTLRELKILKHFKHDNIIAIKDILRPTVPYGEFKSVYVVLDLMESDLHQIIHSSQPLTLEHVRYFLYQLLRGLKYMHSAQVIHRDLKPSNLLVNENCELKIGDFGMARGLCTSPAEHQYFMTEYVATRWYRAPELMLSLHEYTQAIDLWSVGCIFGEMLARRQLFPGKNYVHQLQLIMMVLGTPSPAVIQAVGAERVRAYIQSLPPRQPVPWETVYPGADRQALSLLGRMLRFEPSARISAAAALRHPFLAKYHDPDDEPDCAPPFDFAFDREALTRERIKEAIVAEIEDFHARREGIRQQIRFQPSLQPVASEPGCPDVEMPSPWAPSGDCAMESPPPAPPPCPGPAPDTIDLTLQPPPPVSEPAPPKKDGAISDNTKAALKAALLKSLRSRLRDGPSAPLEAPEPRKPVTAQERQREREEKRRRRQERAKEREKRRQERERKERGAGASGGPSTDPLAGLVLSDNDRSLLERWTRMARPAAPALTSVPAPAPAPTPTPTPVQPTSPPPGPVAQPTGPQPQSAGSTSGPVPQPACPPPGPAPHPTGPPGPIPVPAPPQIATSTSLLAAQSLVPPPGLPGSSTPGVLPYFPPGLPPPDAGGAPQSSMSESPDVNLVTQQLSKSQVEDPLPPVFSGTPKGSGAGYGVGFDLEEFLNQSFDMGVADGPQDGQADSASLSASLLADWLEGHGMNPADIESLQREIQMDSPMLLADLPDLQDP

F380Y = assay: BK channel mutant inhibitors and activators – cell-based, U2OS BacMam, thallium flux, beta subunits, selectivity assay, profiling panel (AID 1259406); settings: U2OS BacMam BK variants, at 30 µM;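 also: initial slope of Thallos dye fluorescence rise after thallium is added; log ratio against the mean of 0.3% DMSO vehicle wells on the same plate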
F380Y/beta1 = assay: as above; settings: U2OS BacMam BK variants, at 30 µM
F380Y/beta2Delta = assay: as above; settings: U2OS BacMam BK variants, at 30 µM
F380Y/beta4 = assay: as above; settings: U2OS BacMam BK variants, at 30 µM
[11] = molecular target: Calcium-activated potassium channel subunit alpha-1 (Homo sapiens) + Leucine-rich repeat-containing protein 26 (Homo sapiens) (UniProt Q12791+Q2I0M4); assay: as above; settings: U2OS BacMam BK variants, F380Y/Slo1WT/gamma1, at 30 µM
Calcium-activated potassium channel subunit alpha-1 (Homo sapiens) + Leucine-rich repeat-containing protein 26 (Homo sapiens), sequence (Q2I0M4 whole entry, looked up, one chain of several): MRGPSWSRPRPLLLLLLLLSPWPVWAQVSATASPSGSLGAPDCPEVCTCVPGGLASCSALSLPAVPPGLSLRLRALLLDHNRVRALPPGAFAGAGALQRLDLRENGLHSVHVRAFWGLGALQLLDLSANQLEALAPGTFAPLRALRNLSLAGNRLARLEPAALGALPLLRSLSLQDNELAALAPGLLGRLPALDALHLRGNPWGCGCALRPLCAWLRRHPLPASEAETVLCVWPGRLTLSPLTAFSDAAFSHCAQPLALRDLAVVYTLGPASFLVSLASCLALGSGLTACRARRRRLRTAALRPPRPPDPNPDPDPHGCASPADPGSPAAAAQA

R275C = assay: as above; settings: U2OS BacMam BK variants, at 30 µM
R275C/beta1 = assay: as above; settings: U2OS BacMam BK variants, at 30 µM
R275C/beta2Delta = assay: as above; settings: U2OS BacMam BK variants, at 30 µM
[12] = EMT-state selective cytotoxicity in co-culture – imaging, PC-3E GFP, TEM4-18 mCherry, primary screen (AID 1345086;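 active = compounds killing one labelled cell type while sparing the other, by normalised counts and ratio limits, not self-fluorescent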;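 as to all read-outs here: cells exposed to compound for 72 h before imaging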;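 as to red/green cell ratio (normalised): normalised mesenchymal count divided by normalised epithelial count so high means epithelial killing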); settings: PC-3E GFP / TEM4-18 mCherry co-culture, imaging cell counts, at 1 µM; for red/green cell ratio (normalised): actives lie on both sides, counts scaled to control wells, 1 = unselective
[13] = stronger effect = lower value, cell number ratio, induced over uninduced
[14] = measured here: relative caspase fold change +Dox/-Dox
[15] = measured here: total cells with miR-34 induction, stronger effect = lower value
[16] = measured here: total cells without miR-34 induction
[17] = MELAS cybrid survival, CellTiter-Glo 48 h, stronger effect = higher value
[18] = Rieske KO mouse fibroblast survival, CellTiter-Glo 72 h
[19] = measured here: epithelial PC-3E GFP cell survival
[20] = measured here: mesenchymal TEM4-18 mCherry cell survival

CCN1CCN(C(=O)N[C@@H](C(=O)N[C@@H]2C(=O)N3[C@@H]2SC(C)(C)[C@@H]3C(=O)O)c2ccccc2)C(=O)C1=O
11400 and 10400 and 11200: cell count [8, 16]
89.8% and 93.5% and 71.5%: viability [1]
active: log fold change Tl+ flux (R275C) -0.096
10600 and 8860 and 9900: cell count [8, 15]
inactive: parasite load remaining [1] 50.1% and 75.4% and 36.6% | fluorescence ratio [2] 0.99 | inhibition [3] -3.18% | inhibition [4] -1.24% | fluorescence ratio [5] 0.98 | inhibition [6] 12.4% | mean signal [7] 257 | fold change [8, 13] 0.928 and 0.85 and 0.888 | z-score [9, 17] 0.757 and -0.0978 | luciferase signal [10] 72 AU | log fold change Tl+ flux (F380Y) -0.0272 | log fold change Tl+ flux (F380Y/beta1) 0.00225 | log fold change Tl+ flux (F380Y/beta2Delta) -0.0244 | log fold change Tl+ flux (F380Y/beta4) -0.0114 | log fold change Tl+ flux [11] -0.00699 | log fold change Tl+ flux (R275C/beta1) 0.0207 | log fold change Tl+ flux (R275C/beta2Delta) -0.0292
2.92 and 0.912 and 1.53: fold change [8, 14]
0.573 and 0.405: z-score [9, 18]

CC(C)[N+]1(C)C2CCC1CC(OC(=O)C(CO)c1ccccc1)C2 (stereo not given)
10300 and 7770 and 8120: cell count [8, 15]
inactive: parasite load remaining [1] 58.8% and 74.5% | fluorescence ratio [2] 1.07 | inhibition [3] -3.18% | inhibition [4] -3.53% | fluorescence ratio [5] 1.02 | inhibition [6] 11.9% | mean signal [7] 254 | fold change [8, 13] 0.921 and 0.934 and 0.97 | z-score [9, 17] 0.162 | log fold change Tl+ flux (F380Y) 0.00902 | log fold change Tl+ flux (F380Y/beta1) 0.0263 | log fold change Tl+ flux (F380Y/beta2Delta) -0.00601 | log fold change Tl+ flux (F380Y/beta4) 0.0435 | log fold change Tl+ flux [11] 0.0518 | log fold change Tl+ flux (R275C) 0.0409 | log fold change Tl+ flux (R275C/beta1) -0.0331 | log fold change Tl+ flux (R275C/beta2Delta) 0.000928
98.1% and 77.4%: viability [1]
0.608 and 0.704 and 0.785: fold change [8, 14]
-0.136: z-score [9, 18]
11100 and 8310 and 8370: cell count [8, 16]

COc1cc(OC)c2c(OC)c(-c3ccc4c(c3)OCO4)c(=O)oc2c1
inactive: inhibition [6] -4.99% | red/green cell ratio (normalised) [12] 1.02
0.92: normalised cell number [12, 19]
0.94: normalised cell number [12, 20]

CN1CCN(CC/C=C2/c3ccccc3Sc3ccc(S(=O)(=O)N(C)C)cc32)CC1
inactive: inhibition [6] 2.11% | mean signal [7] 215 | luciferase signal [10] 108 AU

COc1ccc2c3c1O[C@H]1C[C@@H](O)C=C[C@@]31CCN(C)C2
inactive: fluorescence ratio [2] 1.03 | inhibition [3] -2.77% | inhibition [4] -3.95% | fluorescence ratio [5] 1 | inhibition [6] 6.78% | mean signal [7] 226 | red/green cell ratio (normalised) [12] 1.15 | z-score [9, 17] 0.162 and -0.253 | luciferase signal [10] 64 AU | log fold change Tl+ flux (F380Y) 0.0204 | log fold change Tl+ flux (F380Y/beta2Delta) 0.0272 | log fold change Tl+ flux [11] -0.0208 | log fold change Tl+ flux (R275C) 0.0192 | log fold change Tl+ flux (R275C/beta1) -0.00593 | log fold change Tl+ flux (R275C/beta2Delta) 0.0478
0.459 and -0.846: z-score [9, 18]
1: normalised cell number [12, 19]
1.15: normalised cell number [12, 20]

COc1ccc(-c2oc3c(CC=C(C)C)c(O[C@@H]4O[C@H](CO)[C@@H](O)[C@H](O)[C@H]4O)cc(O)c3c(=O)c2O[C@@H]2O[C@@H](C)[C@H](O)[C@@H](O)[C@H]2O)cc1
1.13: normalised cell number [12, 20]
68.9%: viability [1]
inactive: parasite load remaining [1] 70.8% | fluorescence ratio [2] 1 | inhibition [3] -9.9% | inhibition [4] -2.41% | fluorescence ratio [5] 0.98 | inhibition [6] 4.03% | mean signal [7] 233 | red/green cell ratio (normalised) [12] 1.12 | luciferase signal [10] 48 AU | log fold change Tl+ flux (F380Y) 0.00269 | log fold change Tl+ flux (F380Y/beta1) 0.00909 | log fold change Tl+ flux (F380Y/beta2Delta) -0.0493 | log fold change Tl+ flux (F380Y/beta4) -0.0291 | log fold change Tl+ flux [11] -0.0341 | log fold change Tl+ flux (R275C) -0.04 | log fold change Tl+ flux (R275C/beta1) 0.009 | log fold change Tl+ flux (R275C/beta2Delta) -0.0522
1.01: normalised cell number [12, 19]
